This is part of a sample that, as a whole, favours compounds with a hit. Of some 83,000 tested, about 20% had one in any assay.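 Single-concentration screen, 48 h exposure, 96-well plates. Endpoint: percent growth. Below 10 = active.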 Values without a mark were called inactive. Active and inactive are the calls of the source.

Experiment in all cases: NCI-60 one-dose screen, 48 h (100 = growth as untreated, 0 = no growth, -100 = all killed)
One test has as its system HCT-15 colon. Conditions: 10 µM unless noted.
A further test concerns HT29 colon. Conditions: 10 µM unless noted.
A further test concerns SNB-75 CNS. Conditions: 10 µM unless noted.
The test system of the next test is SNB-19 CNS. The settings on record: 10 µM unless noted.
A further test relates to U251 CNS. The settings on record: 10 µM unless noted.
The next test concerns PC-3 prostate. The settings on record: 10 µM unless noted.
The subject of another test is SK-MEL-5 melanoma. The settings on record: 10 µM unless noted.
For another test, the system named is UACC-62 melanoma. The settings on record: 10 µM unless noted.
In the next test the test system is SK-MEL-28 melanoma. Conditions: 10 µM unless noted.
The test system of another test is SK-MEL-2 melanoma. Conditions: 10 µM unless noted.
Another test concerns EKVX NSCLC. The settings on record: 10 µM unless noted.
Another test has as its system SN12C renal. Conditions: 10 µM unless noted.
The subject of a further test is UO-31 renal. The settings on record: 10 µM unless noted.
For a further test, the system named is TK-10 renal. Conditions: 10 µM unless noted.
In a further test the test system is ACHN renal. Conditions: 10 µM unless noted.
Another test relates to CAKI-1 renal. Conditions: 10 µM unless noted.
For the next test, the system named is A498 renal. The settings on record: 10 µM unless noted.
A further test has as its system CCRF-CEM leukemia. Conditions: 10 µM unless noted.
The next test relates to MOLT-4 leukemia. Conditions: 10 µM unless noted.
For the next test, the system named is LOX IMVI melanoma. Conditions: 10 µM.

On to `COc1ccc(C)cc1NC(=O)SC(C)C`, for which the growth in the test on HCT-15 colon was 102% [100 µM]; in the test on HT29 colon it was 104% [100 µM]; with SNB-75 CNS, 82.4% [100 µM]; in the test with SNB-19 CNS it was 99% [100 µM]; with U251 CNS, 104% [100 µM]; with PC-3 prostate it was 96.7% [100 µM]. The growth was 96.3% [100 µM] in the test with SK-MEL-5 melanoma; 87.5% [100 µM] in the test on UACC-62 melanoma; 102% [100 µM] in the test with SK-MEL-28 melanoma; 102% [100 µM] in the test with SK-MEL-2 melanoma; 102% [100 µM] in the test with EKVX NSCLC; 96.6% [100 µM] in the test on SN12C renal. For the same molecule, the growth is 82.9% [100 µM] with UO-31 renal; 128% [100 µM] with TK-10 renal; 100% [100 µM] in the test on ACHN renal; 95.5% [100 µM] in the test on CAKI-1 renal; 92.3% [100 µM] in the test on A498 renal; 106% [100 µM] with CCRF-CEM leukemia. Moreover, the growth in the test on MOLT-4 leukemia is 106% [100 µM].
Turning to `S=C(NCc1ccccc1)N1CCC(CCCC2CCN(C(=S)NCc3ccccc3)CC2)CC1`, the growth was 99.8% in the test with HCT-15 colon; 95.9% with HT29 colon; 101% in the test on SNB-75 CNS; 94.5% with SNB-19 CNS; 98.3% in the test on U251 CNS; 89.5% in the test with PC-3 prostate. In addition, the growth was 58.8% with SK-MEL-5 melanoma; 79.1% in the test on UACC-62 melanoma; 119% in the test on SK-MEL-28 melanoma; 114% with SK-MEL-2 melanoma; 83.5% with EKVX NSCLC; 96.8% with SN12C renal. The growth in the test on UO-31 renal is 84.4%; with TK-10 renal, 108%; with ACHN renal, 93.1%; in the test with CAKI-1 renal it was 86.6%; in the test on A498 renal it was 121%; with CCRF-CEM leukemia it was 88.8%. Moreover, the growth in the test with MOLT-4 leukemia is 88.5%.
Turning to `COc1ccc(/C=N/NC(=O)COCC(=O)N/N=C/c2ccc(OC)cc2)cc1`, the growth was 97.8% in the test with HCT-15 colon; 130% with HT29 colon; 88.6% with SNB-75 CNS; 110% in the test on SNB-19 CNS; 96.2% in the test on U251 CNS; 88.8% in the test with PC-3 prostate. Also, the growth in the test on SK-MEL-5 melanoma is 97.9%; with UACC-62 melanoma, 101%; in the test with LOX IMVI melanoma, 102%; in the test with SK-MEL-28 melanoma, 100%; in the test on SN12C renal, 99%; in the test on UO-31 renal it was 92.5%. Also, the growth in the test on TK-10 renal was 115%; in the test on ACHN renal it was 97.2%; in the test on CAKI-1 renal, 98.8%; in the test with A498 renal, 85.6%; in the test on CCRF-CEM leukemia, 86.8%; in the test with MOLT-4 leukemia, 98.3%.
Turning to `CN(C)CCOC(=O)Nc1ccc(Cc2ccc(NC(=O)OCCN(C)C)cc2)cc1`, the growth with HCT-15 colon was 63.1% [100 µM]; with HT29 colon, 14.5% [100 µM]; in the test with SNB-75 CNS, 89% [100 µM]; with SNB-19 CNS, 99.6% [100 µM]; in the test with U251 CNS, 69.4% [100 µM]; in the test on PC-3 prostate it was 60.5% [100 µM]. Further, the growth in the test with SK-MEL-5 melanoma was 54.8% [100 µM]; in the test with UACC-62 melanoma, 1.99% [100 µM] (active); with SK-MEL-28 melanoma, 18.7% [100 µM]; in the test on SK-MEL-2 melanoma, 101% [100 µM]; in the test on EKVX NSCLC, 102% [100 µM]; in the test on SN12C renal it was 97.5% [100 µM]. Moreover, the growth with UO-31 renal was 68.6% [100 µM]; with TK-10 renal, 124% [100 µM]; in the test on ACHN renal, 86.8% [100 µM]; in the test on CAKI-1 renal it was 73% [100 µM]; with A498 renal, 126% [100 µM]; with CCRF-CEM leukemia it was 51.3% [100 µM]. For the same molecule, the growth in the test on MOLT-4 leukemia is 37.6% [100 µM].
Take `CNc1ccccc1C(N)=O`: the growth in the test with HCT-15 colon is 101%; with HT29 colon it was 103%; in the test with SNB-75 CNS, 91.8%; with SNB-19 CNS, 94.8%; with U251 CNS it was 92.8%; in the test with PC-3 prostate, 116%. For the same molecule, the growth was 101% with SK-MEL-5 melanoma; 93.8% with UACC-62 melanoma; 107% with SK-MEL-28 melanoma; 103% with SK-MEL-2 melanoma; 98.4% with EKVX NSCLC; 94.8% in the test on SN12C renal. The growth was 75.5% in the test on UO-31 renal; 105% in the test on TK-10 renal; 97.1% in the test on ACHN renal; 121% in the test on A498 renal; 102% in the test on CCRF-CEM leukemia; 117% in the test with MOLT-4 leukemia.
As to `NCCCN1CCCC1=O`, the growth in the test on HCT-15 colon was 116%; with HT29 colon, 112%; in the test with SNB-75 CNS it was 116%; in the test on SNB-19 CNS, 95.3%; in the test on U251 CNS, 108%; in the test with PC-3 prostate it was 96.9%. The growth is 100% in the test on SK-MEL-5 melanoma; 96.4% with UACC-62 melanoma; 111% in the test with SK-MEL-28 melanoma; 117% in the test with SK-MEL-2 melanoma; 122% with EKVX NSCLC; 97.5% in the test with SN12C renal. Also, the growth with UO-31 renal is 95.7%; in the test on TK-10 renal, 100%; in the test on ACHN renal, 113%; with CAKI-1 renal, 109%; in the test with A498 renal, 103%; with CCRF-CEM leukemia it was 114%. Also, the growth in the test with MOLT-4 leukemia is 97.1%.
On to `C=C1SC(=Nc2c(C)cccc2C)N(c2nc(Cl)nc(Cl)n2)C12CCCCC2`, for which the growth was 109% in the test with HCT-15 colon; 108% in the test with HT29 colon; 96.7% in the test on SNB-75 CNS; 108% in the test on SNB-19 CNS; 102% in the test on U251 CNS; 99.3% in the test on PC-3 prostate. In addition, the growth in the test with SK-MEL-5 melanoma is 84.2%; in the test on UACC-62 melanoma it was 105%; in the test with LOX IMVI melanoma, 104%; with SK-MEL-28 melanoma, 104%; with SN12C renal, 107%; in the test on UO-31 renal, 75.6%. Besides, the growth in the test with TK-10 renal is 108%; in the test with CAKI-1 renal it was 96.6%; with A498 renal, 113%; in the test on CCRF-CEM leukemia, 95.9%; in the test with MOLT-4 leukemia, 95.5%.

The record behind these values is PubChem BioAssay (NCI).
